From PubChem BioAssay (Tox21)
Values without a mark were called inactive. Records with an inconclusive call do not appear. Where a call stands in place of a potency, no number is given. Active and inactive are the calls of the source. Unless noted, calls come from the whole dose curve; as a rule, active = well fitted curve in the direction sought with a large enough effect in the repeat runs; inconclusive = weak or mixed curves; inactive = no such curve, though single readings can be large; an effect the other way counts as inactive or inconclusive.

What was measured:
[1] = qHTS assay to identify small molecule agonists of H2AX (AID 1224845; active = well fitted activation curve with a large enough effect in the signal ratio in the repeat runs, not every such curve was filed as active; the % refers to the signal ratio; note: potency is the fitted concentration of half-maximal effect)
In short: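 Wild-type CHO-K1 cells plated overnight, then exposed 3 hr at 37C to compounds at 15 concentrations (0.76% DMSO). Lysed, then HTRF anti-pH2AX(S139)-cryptate/anti-H2AX-d2 detection after 24 hr at room temperature; emissions 665 and 620 nm.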

[2] = qHTS assay to identify small molecule agonists of the hypoxia (HIF-1) signaling pathway (AID 1224846; active = well fitted activation curve with a large enough effect in the signal ratio in the repeat runs, not every such curve was filed as active; the % refers to the signal ratio)
In short: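 Agonist mode reporter screen. ME-180 cells stably expressing bla under HRE control received test compounds in DMSO for 17 hrs (37C, 5% CO2), and beta-lactamase activity was then detected with the CCF4-AM FRET substrate.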

[3] = qHTS assay to identify small molecule agonists of H2AX - cell viability counter screen (AID 1224847; calls by dose curve; note: top concentration of the series differs between compounds; nearly all actives have a fitted effect of over 30% in size)
In short: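 Read-out: CellTiter-Glo luminescence, 30 min RT. Cells: wild-type CHO-K1, 1000/well, 10% FBS, plated overnight at 37C. Treatment: 15 concentrations, 3 hr, 37C, 0.76% DMSO.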

[4] = qHTS RealTime-Glo MT Cell Viability Assay in HepG2 cells - 24 hour (AID 1224867); note: nearly all actives have a fitted effect of over 50% in size
In short: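 Compound treatment began 5 h after plating HepG2 cells (600/well) with NanoLuc luciferase and prosubstrate. Plates stayed at 37 C for 40 h; luminescence was captured at six time points, 0 h through 40 h.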

[5] = qHTS RealTime-Glo MT Cell Viability Assay in HEK293 cells - 32 hour (AID 1224868); note: nearly all actives have a fitted effect of over 50% in size; note: potency is the fitted concentration of half-maximal effect
In short: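 Quantitative high-throughput screen of the Tox21 10K library in HEK293: cells and RealTime-Glo reagents plated together, compound added at 5 h, luminescence monitored through 40 h at 37 C.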

[6] = A CellTox Green Cytotoxicity Assay to monitor cytotoxicity in HEK293 cells - 0 hour (AID 1224869); note: nearly all actives have a fitted effect of over 50% in size
In short: (§1)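 Dead-cell fluorescence measured kinetically: asymmetric cyanine dye, HEK293, 600 cells/well, 5 h settle, 23 nL cpd/DMSO, 37 C, reads 0–40 h every 8 h.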

[7] = qHTS RealTime-Glo MT Cell Viability Assay in HepG2 cells - 40 hour (AID 1224870); note: nearly all actives have a fitted effect of over 50% in size; note: potency is the fitted concentration of half-maximal effect
In short: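 HepG2 cells mixed with RealTime-Glo MT reagents (NanoLuc plus cell-permeant prosubstrate) were seeded at 600 cells/well, incubated 5 h at 37 C/5% CO2, then pinned with compounds in DMSO; nonlytic luminescence tracked viability during 40 h treatment.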

[8] = A CellTox Green Cytotoxicity Assay to monitor cytotoxicity in HEK293 cells - 40 hour (AID 1224871); note: nearly all actives have a fitted effect of over 45% in size
In short: as §1

[9] = qHTS assay to identify small molecule antagonists of the estrogen related receptor (ERR) signaling pathway from Tox21 library (AID 1224848); note: nearly all actives have a fitted effect of over 50% in size
In short: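 First, 2,000 ERR cells per well were plated and held 6 h at 37 C/5% CO2. Next, compounds in DMSO were pinned in and left 18 h at 37 C. Finally, ONE-Glo was added and luminescence read after 30 min at room temperature.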

[10] = qHTS assay to identify small molecule agonists of the estrogen related receptor (ERR) signaling pathway from Tox21 library (AID 1224849; calls by dose curve; note: nearly all actives have a fitted effect of over 15% in size)
In short: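 Quantitative HTS in agonist format: NTP ERR cell line, compounds transferred in DMSO after 6 h plating, 18 h incubation at 37 C, ONE-Glo luminescence endpoint.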

Compound	Potency [1]	outcome [2]	outcome [3]	outcome [4]	Potency [5]	outcome [6]	Potency [7]	Potency [8]	Potency [9]	outcome [10]
CN1C(C)(C)CC(O)CC1(C)C	inactive	inactive	inactive	inactive	inactive	inactive	inactive	inactive	–	–
CCOCC(C)O (stereo not drawn)	inactive	inactive	inactive	inactive	inactive	inactive	inactive	inactive	inactive	inactive
Cc1ccc(C(=O)Nc2ccc(S(=O)(=O)O)c3cc(S(=O)(=O)O)cc(S(=O)(=O)O)c23)cc1NC(=O)c1cccc(NC(=O)Nc2cccc(C(=O)Nc3cc(C(=O)Nc4ccc(S(=O)(=O)O)c5cc(S(=O)(=O)O)cc(S(=O)(=O)O)c45)ccc3C)c2)c1	inactive	inactive	inactive	inactive	inactive	–	inactive	inactive	inactive	inactive
CCOC(=O)CCC(=O)OCC	inactive	inactive	inactive	inactive	inactive	inactive	inactive	inactive	inactive	inactive
COc1ccc2cc1Oc1cc3c(cc1OC)CC[N+](C)(C)[C@H]3Cc1ccc(cc1)Oc1c(OC)c(OC)cc3c1[C@@H](C2)[N+](C)(C)CC3	inactive	inactive	inactive	–	inactive	inactive	16900 nM (active)	inactive	inactive	inactive
CCOC(=O)OC(C)OC1=C(C(=O)Nc2ccccn2)N(C)S(=O)(=O)c2ccccc21 (stereo not drawn)	inactive	inactive	inactive	inactive	inactive	inactive	inactive	inactive	inactive	inactive
O=C(CO)[C@@H](O)[C@H](O)[C@H](O)CO	inactive	inactive	inactive	inactive	inactive	–	inactive	inactive	inactive	inactive
CO[C@@]1(NC(=O)CSC[C@@H](N)C(=O)O)C(=O)N2C(C(=O)O)=C(CSc3nnnn3C)CS[C@@H]21	inactive	inactive	inactive	inactive	inactive	inactive	inactive	inactive	inactive	inactive
CCCC(C)C(=O)OCC (stereo not drawn)	inactive	inactive	inactive	inactive	inactive	inactive	inactive	inactive	inactive	inactive
Cc1ccc(-c2ccccc2C#N)cc1	inactive	inactive	inactive	inactive	inactive	inactive	inactive	inactive	–	–
CCOC(=O)C1=NOC(c2ccccc2)(c2ccccc2)C1	inactive	inactive	inactive	inactive	inactive	inactive	inactive	inactive	–	–
COCCOC[C@H](CC1(C(=O)NC2CCC(C(=O)O)CC2)CCCC1)C(=O)Oc1ccc2c(c1)CCC2 (stereo partly drawn)	inactive	inactive	inactive	inactive	inactive	–	inactive	inactive	inactive	inactive
CCCCc1ccc2c(n1)[C@@H](c1ccc(OC)cc1C[C@H](C)C(=O)O)[C@H](C(=O)O)[C@H]2c1ccc2c(c1)OCO2	inactive	inactive	inactive	inactive	inactive	inactive	inactive	inactive	–	–
COc1ccccc1OCC1CNC(=O)O1 (stereo not drawn)	inactive	inactive	inactive	inactive	inactive	inactive	inactive	inactive	inactive	inactive
CCOc1c(N2CCOCC2)cnn(C)c1=O	inactive	inactive	inactive	inactive	inactive	inactive	inactive	inactive	–	–
CC(=O)C1CCCCC1=O (stereo not drawn)	inactive	inactive	inactive	inactive	inactive	–	inactive	inactive	–	–
OCCc1ccccn1	inactive	inactive	inactive	inactive	inactive	inactive	inactive	inactive	–	–
Cc1ncc(COP(=O)(O)O)c(C=O)c1O	inactive	inactive	inactive	inactive	inactive	inactive	inactive	inactive	–	–
CCN(C=O)CC	inactive	inactive	inactive	inactive	inactive	inactive	inactive	inactive	–	–
Cc1onc(-c2c(Cl)cccc2Cl)c1C(=O)Cl	inactive	inactive	inactive	inactive	inactive	inactive	inactive	inactive	–	–
Cc1coc2ccccc2c1=O	inactive	inactive	inactive	inactive	inactive	inactive	inactive	inactive	–	–
[O-][n+]1cccc(CO)c1	inactive	inactive	inactive	inactive	inactive	inactive	inactive	inactive	–	–
Nc1ccn([C@@H]2O[C@H](CO)[C@@H](O)C2(F)F)c(=O)n1	982 nM (active)	inactive	inactive	inactive	1070 nM (active)	inactive	inactive	inactive	–	–
CC1CCC(CO)CC1 (stereo not drawn)	inactive	inactive	inactive	inactive	inactive	inactive	inactive	inactive	–	–
O=C(O)c1cc(C(=O)O)cc(C(=O)O)c1	inactive	inactive	inactive	inactive	inactive	inactive	inactive	inactive	–	–
CC(=O)N1C[C@H](O)C[C@H]1C(=O)O	inactive	inactive	inactive	inactive	inactive	inactive	inactive	inactive	–	–
